Laboratory results as given in PubChem BioAssay (NCATS).
Results filed as inconclusive are left out. Activity calls are given as the source filed them. Unless noted, the call rests on the fitted dose curve; in most records, active means well fitted curve in the direction sought with a large enough effect; inconclusive means small, poorly fitted or top-dose-only effect, or another doubt; inactive means no such curve, though single readings can be large; an effect the other way counts as inactive or inconclusive.

Legend:
[1] = P-glycoprotein substrates identified in KB-3-1 adenocarcinoma cell line, qHTS therapeutic library screen (AID 1346986); further: nearly all actives have a fitted effect of over 60% in size;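 further: potency means the concentration at half of the fitted maximal effect; potency is for cytotoxicity meaning loss of cell viability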
Outline: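 Viability by CellTiter-Glo after 72 h compound exposure at 37 degree C, 5% CO2. Cytotoxic call: curve class -1.1 to -2.4, maximum response >50%, AC50 < 10 uM, compared across KB-3-1 and P-gp-overexpressing KB-8-5-11.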

[2] = qHTS to identify inhibitors of the type 1 interferon - major histocompatibility complex class I in skeletal muscle: primary screen against the NCATS Mechanism Interrogation Plate v5.0 (MIPE) Libary (AID 1347411);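 further: plate controls were vehicle for no effect and reference inhibitor for full effect; nearly all actives have a fitted effect of over 65% in size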
Outline: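 HLA-B HiBit myoblasts, dexamethasone-free medium + 4 ng/ml IFN-b, 24 h compound, 11-pt 1:3 from 46 uM final. Readout: Nano-Glo HiBiT lytic luminescence after 10 min lysis, RT.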

[3] = Primary qHTS for inhibitors of nuclear receptor binding SET domain protein 2 (NSD2) in an RCH-ACV wild type WT cells (2C) (AID 1645877); further: nearly all actives have a fitted effect of over 70% in size; further: potency means the concentration at half of the fitted maximal effect
[4] = target: Glutathione peroxidase 1 (Homo sapiens) (UniProt P07203); assay: Primary qHTS Assay for Inhibitors of Recombinant Selenoprotein Glutathione Peroxidase 1 (GPX1) (AID 1845191); further: nearly all actives have a fitted effect of over 65% in size
Chain of Glutathione peroxidase 1 (Homo sapiens) (P07203 whole entry, looked up): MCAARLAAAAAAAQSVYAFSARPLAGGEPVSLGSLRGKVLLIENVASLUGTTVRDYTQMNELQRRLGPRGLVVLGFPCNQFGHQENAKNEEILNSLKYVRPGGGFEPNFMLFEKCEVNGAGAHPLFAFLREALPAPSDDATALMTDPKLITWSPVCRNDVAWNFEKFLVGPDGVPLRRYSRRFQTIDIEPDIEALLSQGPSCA
Outline: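 GR-coupled readout: NADPH consumption tracked by fluorescence, ex 340/em 450 nm, at t=0 and after 15 min at RT. Final mix 10 nM GPX1, 1 mM GSH, 0.5 mM CHP, 0.5 mM NADPH, 100 nM GR, 0.01% BSA, following 30 min enzyme–compound preincubation.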

[5] = target: Phospholipid hydroperoxide glutathione peroxidase GPX4 (Homo sapiens) (UniProt P36969); assay: Primary qHTS Assay for Inhibitors of Recombinant Selenoprotein Glutathione Peroxidase 4 (GPX4) (AID 1845192); conditions: outcome: dose series up to 50 µM unless noted; further: on the % scale 0 is the no-effect control and ±100 the full control effect; nearly all actives have a fitted effect of over 65% in size
Chain of Phospholipid hydroperoxide glutathione peroxidase GPX4 (Homo sapiens) (P36969 whole entry, looked up): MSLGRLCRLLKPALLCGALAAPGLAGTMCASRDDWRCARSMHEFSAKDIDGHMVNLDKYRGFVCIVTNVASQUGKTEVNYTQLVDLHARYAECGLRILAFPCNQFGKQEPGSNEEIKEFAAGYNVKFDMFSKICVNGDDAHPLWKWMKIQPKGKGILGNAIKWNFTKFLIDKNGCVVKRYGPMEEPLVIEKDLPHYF
Outline: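 Steps: GPX4 plus compound, 30 min RT; add GR/GSH/NADPH master mix; start with cumene hydroperoxide; read 340/450 nm fluorescence at 0 and 15 min. Finals were 200 nM GPX4, 1 mM GSH, 0.5 mM CHP, 0.5 mM NADPH, 100 nM GR.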

[6] = qHTS drug screen for cell cycle checkpoint inhibitors in PARPi-resistant BRCA-mutant ovarian cancer cell lines. (AID 1963452; calls by dose curve); conditions: PEO1/OlaR viability, CellTiter-Glo luminescence, 96 h, stronger effect = lower value
Outline: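 PEO1, PEO4 and PEO1/OlaR ovarian cancer cells, 600 per well, exposed 96 h at 37C to a dilution series. Viability read by CellTiter-Glo luminescence, normalized to DMSO and empty wells; activity summarized as Z-AUC.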

[7] = P-glycoprotein substrates identified in KB-8-5-11 adenocarcinoma cell line, qHTS therapeutic library screen (AID 1346987); further: nearly all actives have a fitted effect of over 65% in size
Outline: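 In this qHTS, P-gp-rich KB-8-5-11 cells received library compounds across a concentration range. Viability was quantified by luminescence after 72 h at 37 degree C.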

[8] = Primary qHTS for inhibitors of nuclear receptor binding SET domain protein 2 (NSD2) in an isogenic RCH-ACV NSD2 p.E1099K mutant (9B) (AID 1645876); further: nearly all actives have a fitted effect of over 70% in size; further: potency means the concentration at half of the fitted maximal effect
[9] = target: Lysosomal acid glucosylceramidase (Homo sapiens) (UniProt P04062); assay: Glucocerebrosidase-p2 (AID 348; in the data active means potency below about 10 µM; further: potency means the concentration at half of the fitted maximal effect); conditions: purified GBA, blue fluorogenic substrate, 40 min
Chain of Lysosomal acid glucosylceramidase (Homo sapiens) (P04062 whole entry, looked up): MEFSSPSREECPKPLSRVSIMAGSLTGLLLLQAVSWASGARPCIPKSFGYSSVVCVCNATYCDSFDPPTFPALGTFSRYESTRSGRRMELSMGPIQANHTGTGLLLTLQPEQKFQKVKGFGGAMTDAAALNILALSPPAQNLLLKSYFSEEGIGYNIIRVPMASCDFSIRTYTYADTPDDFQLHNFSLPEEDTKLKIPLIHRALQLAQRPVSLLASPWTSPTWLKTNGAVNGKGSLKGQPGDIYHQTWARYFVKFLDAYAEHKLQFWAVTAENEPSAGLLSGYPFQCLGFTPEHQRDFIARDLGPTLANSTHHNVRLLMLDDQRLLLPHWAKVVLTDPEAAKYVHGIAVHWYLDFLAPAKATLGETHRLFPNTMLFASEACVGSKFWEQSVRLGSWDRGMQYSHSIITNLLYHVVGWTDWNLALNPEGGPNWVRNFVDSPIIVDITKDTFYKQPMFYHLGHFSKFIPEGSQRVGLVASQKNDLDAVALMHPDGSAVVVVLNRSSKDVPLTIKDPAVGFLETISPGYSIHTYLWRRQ
Outline: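 Normal human glucocerebrosidase (0.2 nM) with blue fluorogenic substrate (80 uM final) in citrate/phosphate pH 5.9 with 10mM sodium taurocholate, 0.01% tween-20; 40 min RT, NaOH/glycine stop; fluorescence Ex 365/Em 440; AC50 from a titration from 0.6 nM upwards.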

[10] = target: Cytochrome P450 1A2 (Homo sapiens) (UniProt P05177); assay: p450-cyp1a2 (AID 410; calls by dose curve; further: potency means the concentration at half of the fitted maximal effect)
Chain of Cytochrome P450 1A2 (Homo sapiens) (P05177 whole entry, looked up): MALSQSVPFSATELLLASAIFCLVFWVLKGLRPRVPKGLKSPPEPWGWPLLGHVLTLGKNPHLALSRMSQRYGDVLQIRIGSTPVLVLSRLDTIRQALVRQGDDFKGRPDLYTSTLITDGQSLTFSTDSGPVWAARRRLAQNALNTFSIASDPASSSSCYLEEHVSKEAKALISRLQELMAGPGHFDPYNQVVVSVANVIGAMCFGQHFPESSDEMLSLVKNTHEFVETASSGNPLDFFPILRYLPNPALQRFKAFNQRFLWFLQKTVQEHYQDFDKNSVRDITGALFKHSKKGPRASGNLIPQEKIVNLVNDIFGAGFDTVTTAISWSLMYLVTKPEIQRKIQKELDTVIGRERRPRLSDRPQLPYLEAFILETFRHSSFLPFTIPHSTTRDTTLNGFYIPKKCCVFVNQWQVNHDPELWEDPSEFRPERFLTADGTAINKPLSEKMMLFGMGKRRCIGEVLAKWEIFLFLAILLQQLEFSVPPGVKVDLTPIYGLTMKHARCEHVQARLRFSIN
Outline: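 20nM CYP1A2, 100uM Luciferin-ME (=Km), 100mM KPO4; cpd 10 min RT; +NADPH regen, 60 min RT; stop/detect 20 min; luminescence. Normalized to furafylline 57 uM = full inhibition.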

[11] = NFAT Signaling Pathway (AID 444; active means well fitted curve in either direction with a large enough effect, not every such curve was filed as active;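 further: carbachol stimulus at about its EC50 of 1 µM final; on the % scale 0 is the no-effect control and ±100 the full control effect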); conditions: Jurkat NFAT-bla M1, carbachol, beta-lactamase ratio, 5 h; at 7.69 µM (top of the series)
Outline: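 Jurkat cells with NFAT-driven β-lactamase reporter and co-expressed M1 receptor, stimulated with carbachol (final 1 uM, ~EC50), compound titration, 5 h at 37 °C. CCF4 loaded 1 h at RT; 460/530 nm ratio gave %activity and AC50.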

[12] = Stat Signaling Pathway (AID 446; active means well fitted curve in either direction with a large enough effect, not every such curve was filed as active;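 further: ME-180 cervical cancer cells given 40 pM IL-6 alongside compound; SIE-controlled beta-lactamase reporter measured as 460/530 nm FRET emission ratio; on the % scale 0 is the no-effect control and ±100 the full control effect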); conditions: ME-180 (cervical carcinoma) SIE beta-lactamase reporter, IL-6 stimulated, 5 h; at 7.69 µM (top of the series)
Outline: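 Normalization used AC90 stimulation (300 pM IL-6) and AC90 inhibition (125 nM pan-JAK inhibitor at 40 pM IL-6). The underlying signal is SIE-driven beta-lactamase in ME-180 cells after 5 h IL-6 exposure with compound.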

[13] = target: Glucocorticoid receptor (Homo sapiens) (UniProt P04150); assay: GR-GFP Redistribution (AID 450;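 active means compounds whose dose series gives a full or clear partial fitted curve of increased nuclear translocation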; further: potency means the concentration at half of the fitted maximal effect); conditions: U2OS GR-GFP nuclear translocation, laser cytometry, 2 h
Chain of Glucocorticoid receptor (Homo sapiens) (P04150 whole entry, looked up, the tested form may be a part): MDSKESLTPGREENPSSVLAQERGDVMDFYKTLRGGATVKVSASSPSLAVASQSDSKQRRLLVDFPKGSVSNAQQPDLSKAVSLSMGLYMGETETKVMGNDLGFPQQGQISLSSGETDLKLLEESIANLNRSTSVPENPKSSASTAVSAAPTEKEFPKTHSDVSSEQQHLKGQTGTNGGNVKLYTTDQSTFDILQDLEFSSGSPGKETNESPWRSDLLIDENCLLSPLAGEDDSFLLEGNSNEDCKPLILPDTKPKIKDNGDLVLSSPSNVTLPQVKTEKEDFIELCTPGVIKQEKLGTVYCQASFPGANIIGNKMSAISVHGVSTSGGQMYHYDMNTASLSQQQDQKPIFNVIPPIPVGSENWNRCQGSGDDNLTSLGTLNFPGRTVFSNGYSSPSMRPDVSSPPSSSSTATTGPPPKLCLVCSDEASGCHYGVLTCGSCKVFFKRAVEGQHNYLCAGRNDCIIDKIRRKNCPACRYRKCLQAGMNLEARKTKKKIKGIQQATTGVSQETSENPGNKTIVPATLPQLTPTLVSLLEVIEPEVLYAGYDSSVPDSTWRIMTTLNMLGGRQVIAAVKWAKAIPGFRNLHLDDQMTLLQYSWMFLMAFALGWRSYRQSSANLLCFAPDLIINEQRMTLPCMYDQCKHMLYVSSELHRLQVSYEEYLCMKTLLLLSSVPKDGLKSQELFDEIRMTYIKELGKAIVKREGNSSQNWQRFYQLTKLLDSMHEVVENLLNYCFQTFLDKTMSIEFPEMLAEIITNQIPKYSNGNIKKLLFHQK

[14] = target: Glucocorticoid receptor (Homo sapiens) (UniProt P04150); assay: GR-EFC Redistribution (AID 451; calls by dose curve; further: potency means the concentration at half of the fitted maximal effect); conditions: CHO-K1 GR-EFC translocation, beta-gal luminescence, 2 h
Outline: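 CHO-K1 cells expressing nuclear EA and GR-ED fragments of b-gal; compounds titrated up to 46 uM final, 2 h at 37 C. GR nuclear translocation read as complemented b-gal luminescence after 1 h RT detection.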

[15] = target: Mitogen-activated protein kinase 10 (Mus musculus) (UniProt Q61831); assay: JNK3 AlphaScreen Assay (AID 530; active means well fitted curve in either direction with a large enough effect, not every such curve was filed as active;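 further: kinase came from lysate of stimulated human HepG2 cells; signal reports phosphorylation of biotinylated GST-cJun 1-79 at Ser73 with 10 µM ATP; on the % scale 0 is the no-effect control and ±100 the full control effect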)
Outline: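 HepG2 lysate (IL-1b/TNFa pre-activated) + biotin-GST-cJun 1-79 + anti-pSer73 cJun; cpd titration, 15 min RT; ATP 10 uM start; Tris pH 7.6, MgCl2, DTT, vanadate; beads in EDTA buffer; AlphaScreen.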

[16] = target: Cytochrome P450 3A4 (Homo sapiens) (UniProt P08684); assay: qHTS Assay for Inhibitors and Substrates of Cytochrome P450 3A4 (AID 884); further: on the % scale 0 is the no-effect control and ±100 the full control effect; nearly all actives have a fitted effect of over 50% in size
Outline: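 Luminescent readout of luciferin produced by CYP3A4 (20 nM) dealkylation of Luciferin-PPXE, 25 uM (its KM). NADPH-driven reaction ran 60 min at RT after 10 min compound preincubation; data scaled to 57 uM ketoconazole as 100% inhibition.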

[17] = target: Cytochrome P450 2D6 (Homo sapiens) (UniProt P10635); assay: qHTS Assay for Inhibitors and Substrates of Cytochrome P450 2D6 (AID 891); further: potency means the concentration at half of the fitted maximal effect; nearly all actives have a fitted effect of over 60% in size
Chain of Cytochrome P450 2D6 (Homo sapiens) (P10635 whole entry, looked up): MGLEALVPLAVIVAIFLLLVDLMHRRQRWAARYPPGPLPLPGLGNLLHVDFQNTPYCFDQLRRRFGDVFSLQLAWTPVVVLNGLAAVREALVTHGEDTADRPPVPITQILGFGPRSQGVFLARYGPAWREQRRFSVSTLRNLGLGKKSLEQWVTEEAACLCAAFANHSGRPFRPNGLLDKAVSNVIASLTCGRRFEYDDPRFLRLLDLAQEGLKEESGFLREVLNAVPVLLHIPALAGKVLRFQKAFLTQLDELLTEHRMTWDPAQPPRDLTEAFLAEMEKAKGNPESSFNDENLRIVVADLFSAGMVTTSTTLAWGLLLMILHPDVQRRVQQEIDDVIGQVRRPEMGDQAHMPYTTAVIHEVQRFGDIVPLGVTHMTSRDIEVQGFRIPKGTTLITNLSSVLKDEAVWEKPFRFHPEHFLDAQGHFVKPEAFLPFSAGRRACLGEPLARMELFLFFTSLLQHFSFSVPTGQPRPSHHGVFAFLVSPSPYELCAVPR
Outline: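 Luminescent read-out of luciferin formed by 5 nM human CYP2D6 demethylating 30 uM Luciferin-ME EGE (Km level) over 60 min at room temperature after NADPH regeneration addition. Data normalized to full inhibition by 1.43 uM quinidine.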

[18] = target: Cytochrome P450 2C19 (Homo sapiens) (UniProt P33261); assay: qHTS Assay for Inhibitors and Substrates of Cytochrome P450 2C19 (AID 899); further: potency means the concentration at half of the fitted maximal effect; nearly all actives have a fitted effect of over 60% in size
Chain of Cytochrome P450 2C19 (Homo sapiens) (P33261 whole entry, looked up): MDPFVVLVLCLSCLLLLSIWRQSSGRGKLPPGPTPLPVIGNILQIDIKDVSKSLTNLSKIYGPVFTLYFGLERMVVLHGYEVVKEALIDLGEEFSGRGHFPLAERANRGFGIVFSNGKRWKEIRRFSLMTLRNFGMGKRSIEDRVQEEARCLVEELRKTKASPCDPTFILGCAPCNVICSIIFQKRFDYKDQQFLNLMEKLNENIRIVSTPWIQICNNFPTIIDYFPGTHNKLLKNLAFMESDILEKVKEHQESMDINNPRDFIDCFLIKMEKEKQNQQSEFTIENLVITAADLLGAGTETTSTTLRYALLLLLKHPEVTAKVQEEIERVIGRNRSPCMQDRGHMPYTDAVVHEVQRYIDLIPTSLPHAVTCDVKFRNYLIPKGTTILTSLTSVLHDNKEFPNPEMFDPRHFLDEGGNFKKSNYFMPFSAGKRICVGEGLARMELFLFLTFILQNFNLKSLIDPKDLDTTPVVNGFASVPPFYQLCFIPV
Outline: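 Signal comes from luciferase acting on luciferin released by CYP2C19-mediated hydroxylation of Luciferin-H EGE, 10uM (KM). Assay mix: 5nM enzyme, 50mM KPO4; 60 min at 37C with NADPH regeneration. Data normalized against 57uM ketoconazole.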

[19] = Confirmation and Secondary Assay for Modulators of Hemoglobin Beta Chain Splicing at IVS2 654 locus (AID 910);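 further: HeLa cells stably carrying EGFP split by mutant beta-globin IVS2-654 intron; % of control where 0% means no effect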
Outline: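 HeLa cells stably expressing EGFP interrupted by β-globin IVS2-654 intron, seeded overnight in Opti-MEM/2% FCS, then treated 2 days at 37 °C. Restored splicing read as total peak GFP intensity per well by laser scanning cytometry (488 nm excitation, 500–520 nm emission); 500 nM antisense PNA as control.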

[20] = Confirmation and Secondary Assay for Modulators of Hemoglobin Beta Chain Splicing at IVS2 705 locus (AID 930);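 further: HeLa cells stably expressing the EGFP-705 splicing reporter; % of control where 0% means no effect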
Outline: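 Restored EGFP fluorescence after 2-day compound exposure reports splicing correction in IVS2-705 EGFP reporter HeLa cells; positive control was 500 nM splice-blocking PNA oligo. Signal measured as well total peak GFP intensity (488 nm excitation).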

[21] = qHTS Assay for Lipid Storage Modulators (AID 1519; calls by dose curve); conditions: Drosophila S3 cells, BODIPY lipid droplet/cell ratio, laser cytometry, cells loaded with oleic acid
Outline: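 Cells seeded at 5,000 per well were treated with compounds over a concentration series and loaded with oleic acid (400 uM, as added). Lipid droplet fluorescence (488 nm excitation, 500-530 nm channel) was read by laser-scanning cytometry and normalized to 20 uM Triacsin C.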

[22] = target: Ubiquitin carboxyl-terminal hydrolase 1 (Homo sapiens) (UniProt O94782); assay: Inhibitors of USP1/UAF1: Pilot qHTS (AID 504865);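 further: rhodamine fluorescence freed from ubiquitin-rhodamine substrate followed over time; top concentration of the series differs between compounds; on the % scale 0 is the no-effect control and ±100 the full control effect; nearly all actives have a fitted effect of over 35% in size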
Chain of Ubiquitin carboxyl-terminal hydrolase 1 (Homo sapiens) (O94782 whole entry, looked up): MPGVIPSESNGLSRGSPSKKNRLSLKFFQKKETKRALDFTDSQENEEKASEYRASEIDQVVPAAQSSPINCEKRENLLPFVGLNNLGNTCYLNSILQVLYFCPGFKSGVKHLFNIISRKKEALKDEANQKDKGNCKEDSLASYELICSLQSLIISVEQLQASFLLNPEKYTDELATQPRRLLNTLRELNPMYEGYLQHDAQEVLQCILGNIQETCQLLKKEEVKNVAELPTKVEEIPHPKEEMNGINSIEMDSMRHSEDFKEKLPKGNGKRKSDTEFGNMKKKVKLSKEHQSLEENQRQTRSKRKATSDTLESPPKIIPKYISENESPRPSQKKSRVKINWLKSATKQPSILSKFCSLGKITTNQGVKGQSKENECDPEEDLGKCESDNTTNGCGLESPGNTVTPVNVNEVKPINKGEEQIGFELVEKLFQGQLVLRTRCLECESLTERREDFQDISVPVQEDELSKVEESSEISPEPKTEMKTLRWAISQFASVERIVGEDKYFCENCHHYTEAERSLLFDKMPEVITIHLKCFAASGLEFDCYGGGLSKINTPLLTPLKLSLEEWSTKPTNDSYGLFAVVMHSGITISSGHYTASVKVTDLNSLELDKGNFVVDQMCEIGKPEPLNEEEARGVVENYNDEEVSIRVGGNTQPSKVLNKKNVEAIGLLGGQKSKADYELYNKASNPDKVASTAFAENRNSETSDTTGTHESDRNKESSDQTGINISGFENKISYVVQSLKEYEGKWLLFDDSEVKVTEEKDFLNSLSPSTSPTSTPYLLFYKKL
Outline: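 Enzyme-free wells gave the negative control, while test wells held 1nM USP1/UAF1 preincubated with compound for 15 min at room temperature. Ub-Rho at 150nM final started the reaction, and fluorescence at 480/540 nm was recorded kinetically.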

[23] = Primary qHTS for small molecule stabilizers of the endoplasmic reticulum resident proteome: Secreted ER Calcium Modulated Protein (SERCaMP) assay (AID 1508630); further: on the % scale 0 is the no-effect control and ±100 the full control effect
Outline: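 The SH-SY5Y reporter protocol was run at 3 concentrations up to 38.3 uM (primary) or 11 concentrations (follow-up): 16 h compound, 100 nM thapsigargin for 4 h, then extracellular luciferase luminescence.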

[24] = target: Tyrosine-protein kinase Yes (Homo sapiens) (UniProt P07947); assay: qHTS for small molecule inhibitors of Yes1 kinase: Primary Screen (AID 686947); further: potency means the concentration at half of the fitted maximal effect; nearly all actives have a fitted effect of over 60% in size
Chain of Tyrosine-protein kinase Yes (Homo sapiens) (P07947 whole entry, looked up): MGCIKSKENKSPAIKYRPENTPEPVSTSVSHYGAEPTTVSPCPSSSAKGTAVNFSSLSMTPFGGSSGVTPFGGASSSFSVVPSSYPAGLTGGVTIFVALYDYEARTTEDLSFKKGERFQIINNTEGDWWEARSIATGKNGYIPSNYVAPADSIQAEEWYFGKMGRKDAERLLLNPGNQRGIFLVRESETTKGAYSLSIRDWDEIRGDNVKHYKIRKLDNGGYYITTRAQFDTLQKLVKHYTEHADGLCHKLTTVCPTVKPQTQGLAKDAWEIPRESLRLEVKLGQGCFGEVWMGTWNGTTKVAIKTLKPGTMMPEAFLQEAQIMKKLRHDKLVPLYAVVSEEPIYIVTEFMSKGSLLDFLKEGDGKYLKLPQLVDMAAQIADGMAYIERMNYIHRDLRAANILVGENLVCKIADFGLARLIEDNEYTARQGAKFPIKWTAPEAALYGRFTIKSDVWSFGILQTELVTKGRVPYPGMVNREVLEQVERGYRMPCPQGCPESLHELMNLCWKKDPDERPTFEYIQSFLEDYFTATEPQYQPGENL
Outline: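 In this qHTS format, inhibition is expressed relative to DMSO controls with enzyme (maximum) and without enzyme (minimum). The 60 min room-temperature reaction uses 0.1 mM ATP, with ADP detected by luminescence.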

[25] = qHTS for small molecule inhibitors of Yes1 kinase: Counter Assay (AID 686950);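 further: no kinase present so only ADP-Glo detection of a fixed ADP amount is tested; luminescence from ADP-Glo reporting ADP in a fixed ATP and ADP mixture; 0% = DMSO wells with ATP plus ADP and -100% = ATP-only wells without ADP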
Outline: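 No kinase present; 0.08 mM ATP + 0.02 mM ADP in 50 mM Tris pH 7.5, 10 mM MgCl2, 150 mM NaCl, 1 mM DTT; 20 min compound preincubation, 60 min RT, ADP-Glo luminescence, normalized to ATP/ADP (max) and ATP-only (min).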

CNC(=O)c1c(C)oc2cc(Oc3ncnc4cc(OC)c(OC)cc34)ccc12
-0.16: Z-AUC ([6]; measured here: PEO1 parental Z-AUC)
inactive: Potency [1] | Potency [2] | Potency [3] | Potency [4] | Potency [5] | Z-AUC [6] -0.474
-0.205: Z-AUC ([6]; measured here: PEO4 Z-AUC)

Cc1nc(CNc2ncnc3ccc(-c4ccc5c(c4)OCO5)cc23)cs1
inactive: Potency [1] | Potency [7] | Potency [4]

CC(C)OC(=O)OCOP(=O)(COC(C)Cn1cnc2c(N)ncnc21)OCOC(=O)OC(C)C (stereo not given)
inactive: Potency [1] | Potency [7] | Potency [3]

CCOC(=O)c1c2c3c(cccc3[nH]c1=O)C(=O)c1ccccc1-2
inactive: Potency [1] | Potency [7] | Potency [8] | Potency [3] | Potency [4]

Nc1ncnc2c1ncn2[C@H]1O[C@H](CO)[C@@H](O)[C@@H]1O
inactive: Potency [1]
active: Potency [8] 39.8 µM | Potency [3] 39.8 µM

Nc1ccn([C@H]2O[C@@H](CO)[C@H](O)[C@H]2O)c(=O)n1
active: Potency [1] 3.66 µM | Potency [8] 0.0206 µM | Potency [3] 0.0164 µM

c1csc(CNc2ncnc3ccc(-c4ccc5c(c4)OCO5)cc23)c1
active: Potency [10] 0.398 µM | Potency [17] 0.398 µM | Potency [18] 3.98 µM | Potency [1] 11.6 µM
14.3%: max response ([21]; measured here: cell count channel max response)
25.9%: max response ([21]; measured here: lipid channel max response)
inactive: Potency [9] > 11.4 µM | activity change, negative = inhibition [11] 5.05% | activity, negative = inhibition [12] -12.1% | Potency [13] > 46 µM | Potency [14] > 46 µM | Potency [15] | Potency [16] | outcome [19] | outcome [20] | activity change, negative = inhibition ([21]; at 57.5 µM (top of the series)) 9.51% | Potency [22] | Potency [23] | Potency [4]

CN(c1ccc(NC(=O)Nc2ccc(OC(F)(F)F)cc2)cc1)c1ccnc(Nc2cccc(S(N)(=O)=O)c2)n1
inactive: outcome [25] | Potency [4]
active: Potency [24] 0.0823 µM | Potency [1] 18.4 µM | Potency [8] 3.66 µM | Potency [3] 1.03 µM
